The values that follow come from a collection of fitness landscapes (doi:10.1126/science.1257360).

In all, about 140,000 sequences were measured (“enrichment ratio after two sorts for PhoP signalling”: median about 0, highest 2% from about 11 on). Only a selection was taken, and the highest values are over-represented in it overall.

To fix the notation:
B1: PhoQ; a variant is named by its letters at X, in order, P23837 (parent)
chain: MKKLLRLFFPLSLRVRFLLATAAVVLVLSLAYGMVALIGYSVSFDKTTFRLLRGESNLFYTLAKWENNKLHVELPENIDKQSPTMTLIYDENGQLLWAQRDVPWLMKMIQPDWLKSNGFHEIEADVNDTSLLLSGDHSIQQQLQEVREDDDDAEMTHSVAVNVYPATSRMPKLTIVVVDTIPVELKSSYMVWSWFIYVLSANLLLVIPLLWVAAWWSLRPIEALAKEVRELEEHNRELLNPATTRELTSLVRNLNRLLKSERERYDKYRTTLTDLTHSLKTPLXXLQXXLRSLRSEKMSVSDAEPVMLEQISRISQQIGYYLHRASMRGGTLLSRELHPVAPLLDNLTSALNKVYQRKGVNISLDISPEISFVGEQNDFVEVMGNVLDNACKYCLEFVEISARQTDEHLYIVVEDDGPGIPLSKREVIFDRGQRVDTLRPGQGVGLAVAREITEQYEGKIVAGESMLGGARMEVIFGRQHSAPKDE

Variants of B1 are the subject of this assay. Description: enrichment ratio after two sorts for PhoP signalling (ratio (wild type AVST 3.29)); higher = more functional. Particulars: with PhoP (E. coli).
Turning to YCQN, the enrichment ratio was at most 0.25. The result for DLMC reads at most 0.25.

Turning to PANG, the enrichment ratio is at most 0.25. In the case of THES it was at most 0.25. In the case of THGV it was 1.56. For the variant PMKY, the enrichment ratio is at most 0.25. In the case of TLGR it was at most 0.25.

For the variant GLIF, the enrichment ratio is at most 0.25. As for ACGL, the enrichment ratio was 2.96.

On to FCSL, for which the enrichment ratio stood at 0.351. In the case of KCCL it was at most 0.25. In the case of KCSL it was at most 0.25; in that of TCDS, 1.7; in that of TCNS, 16.1. On to TCSL, for which the enrichment ratio is 16.4.

Take ACSL: the enrichment ratio was found to be 16.6. In the case of VECL it was 2.59. The result for TCWI reads 1.27. Take TCCL: the enrichment ratio is 13.8. The result for GQSL reads at most 0.25; that for IIGM, at most 0.25; that for QKHF, at most 0.25.

As for LRCK, the enrichment ratio was at most 0.25. In the case of NVPP it was at most 0.25; in that of APIR, at most 0.25; in that of AWVY, at most 0.25. Turning to ELQD, the enrichment ratio is at most 0.25.

Regarding SGPP, the enrichment ratio was at most 0.25. In the case of HHVH it was at most 0.25; in that of TICC, 2.66; in that of KPAP, at most 0.25. In the case of AQWF it was at most 0.25; in that of TCVA, at most 0.25; in that of TCDT, at most 0.25. The result for TCSR reads 5.34; that for KCSS, at most 0.25. With KCAY, the enrichment ratio was at most 0.25. In the case of TCAT it was 14.5; in that of TCSK, 13.7; in that of TCAY, 14.1.

For TCNT, the enrichment ratio was 7.62.

TCSS: the enrichment ratio worked out at 15. Consider FCSS, for which the enrichment ratio is at most 0.25. The result for TCYI reads 1.36. The result for LFWM reads at most 0.25. The result for NNTR reads at most 0.25; that for IGVH, at most 0.25.

As to WSVN, the enrichment ratio was at most 0.25.

Take HDQK: the enrichment ratio was at most 0.25. The result for LDIL reads at most 0.25; that for MIIK, at most 0.25. In the case of TCAG it was 12.5; in that of FCAG, at most 0.25; in that of TCLN, 13.6. Take TCIE: the enrichment ratio is at most 0.25.

Consider VCLC, for which the enrichment ratio came to 2.94.

For the variant TCHE, the enrichment ratio is at most 0.25.

As for TCLC, the enrichment ratio was determined as 23.4.

On to FCLN, for which the enrichment ratio came out at 3.94. The result for KCAG reads at most 0.25; that for VCLN, 2.29.

FCLC: the enrichment ratio is 7.16. The result for TCNE reads 19.6; that for FAWY, at most 0.25; that for SDGA, at most 0.25.

GPWK: the enrichment ratio was at most 0.25. The result for LRLK reads at most 0.25.

Consider SNTI, for which the enrichment ratio turned out to be 10.1. Consider MHKW, for which the enrichment ratio is at most 0.25. IAWT: the enrichment ratio was at most 0.25. The result for DASW reads at most 0.25; that for TCEG, at most 0.25; that for GWNG, at most 0.25. QLVN: the enrichment ratio is at most 0.25. The result for FINA reads at most 0.25. The result for ENVY reads at most 0.25.

Turning to KCSG, the enrichment ratio was at most 0.25. The result for VCSG reads 0.44; that for KCSI, at most 0.25. In the case of TCSG it was 26.2. The result for TCNL reads 4.28; that for FCSI, at most 0.25. Consider GMGI, for which the enrichment ratio was at most 0.25. As for TCSI, the enrichment ratio was found to be 23.8. In the case of VEGI it was at most 0.25; in that of TCIL, at most 0.25. The result for TCGL reads 13.5; that for TCGI, 25. MHTY: the enrichment ratio was at most 0.25. In the case of LARC it was at most 0.25; in that of RLPH, at most 0.25; in that of TNFS, at most 0.25.

Consider RRNI, for which the enrichment ratio was at most 0.25. Take GIHS: the enrichment ratio was at most 0.25.

Consider YGWR, for which the enrichment ratio was at most 0.25. In the case of KELF it was at most 0.25.

Regarding LMEL, the enrichment ratio is at most 0.25. With FVVT, the enrichment ratio was at most 0.25.

On to HNCQ, for which the enrichment ratio was at most 0.25.

As for KTSH, the enrichment ratio is at most 0.25. In the case of QHHI it was at most 0.25; in that of GMRC, at most 0.25; in that of KSND, at most 0.25. On to KCST, for which the enrichment ratio is at most 0.25.

Take HVST: the enrichment ratio is at most 0.25. As to TCST, the enrichment ratio was 24.9. For the variant TCVT, the enrichment ratio was at most 0.25. In the case of TCND it was 20.6. As to MCTV, the enrichment ratio is at most 0.25. The result for EWLV reads at most 0.25.

Consider MTFH, for which the enrichment ratio came out at 3.3.

As to QYHL, the enrichment ratio was at most 0.25.

Consider YKTG, for which the enrichment ratio was at most 0.25. The result for SMFS reads at most 0.25.
